Laboratory results: PubChem BioAssay (NCI)
The panel holds about 79,000 compounds, 15% with a hit somewhere; the sample as a whole holds those more often. Cut-off read from the data, not from the text of the source: active = growth inhibition above about 70%; inactive = the rest.

Experiments:
[1] = NCI Yeast Anticancer Drug Screen. Data for the rad50 strain (AID 155);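 note: 0% = growth of vehicle-only cultures of the same strain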; details: S. cerevisiae rad50 strain growth inhibition; at 50.0 µM; stronger effect = higher value
Outline: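 Relative growth inhibition (compound vs vehicle) was measured in yeast with a defined repair-gene alteration.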

[2] = NCI Yeast Anticancer Drug Screen. Data for the mec2-1 strain (AID 157); details: S. cerevisiae mec2-1 strain, at 50.0 µM, stronger effect = higher value
Outline: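 Each compound was tested on mec2-1 yeast, a strain altered in DNA damage repair or cell cycle control. Growth inhibition is reported relative to vehicle.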

[3] = NCI Yeast Anticancer Drug Screen. Data for the sgs1 mgt1 strain (AID 161);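 note: 0% = growth of cultures given vehicle only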; details: S. cerevisiae sgs1 mgt1 strain, at 50.0 µM, stronger effect = higher value
Outline: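 Read-out: growth inhibition vs vehicle controls. Cells: mutant yeast strain deficient in DNA damage repair.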

[4] = NCI Yeast Anticancer Drug Screen. Data for the cln2 rad14 strain (AID 165);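 note: 0% = growth equal to vehicle treated cultures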; details: S. cerevisiae cln2 rad14 strain, at 50.0 µM, stronger effect = higher value
Outline: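 Test compounds were added to cln2 rad14 yeast cultures; inhibition of growth was then determined by comparison with vehicle treatment.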

[5] = NCI Yeast Anticancer Drug Screen. Data for the bub3 strain (AID 167); details: S. cerevisiae bub3 mutant strain, at 50.0 µM, stronger effect = higher value
Outline: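 Screening used yeast with an engineered genetic alteration affecting cell cycle control. Compound-exposed cultures were compared with vehicle cultures, and reduced growth was taken as inhibition.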

[6] = NCI Yeast Anticancer Drug Screen. Data for the mlh1 rad18 strain (AID 175); details: S. cerevisiae mlh1 rad18 strain growth inhibition; at 50.0 µM; stronger effect = higher value
Outline: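 Inhibition values reflect reduced growth of mutant yeast versus vehicle-treated controls following compound exposure; the mutations affect DNA damage repair.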

Measured: growth inhibition

O=C(O)COc1cc(-c2ccccc2F)nc2cc3c(cc12)OCO3
inactive: [1] 34.1% | [2] 22.5% | [3] 15.9% | [4] 7.9% | [5] -3.15% | [6] -18.1%

O[C@H]1[C@H](O)[C@@H](Cn2nnc(-c3ccccc3)c2-c2ccccc2)OCO[C@@H]1Cn1nnc(-c2ccccc2)c1-c1ccccc1
inactive: [1] 53.3% | [2] 31% | [3] 13.4% | [4] 50.9% | [5] 28.8% | [6] 29.1%

C/C=C1\NC(=O)[C@H]2CSSCCC=C[C@H](CC(=O)N[C@H](C(C)C)C(=O)N2)OC(=O)[C@H](C(C)C)NC1=O
inactive: [1] 26.1% | [2] 35.4% | [3] 26.1% | [4] 51.6% | [5] 58.4% | [6] 33.5%

COc1ccc2cc1Oc1ccc(cc1)CC1c3cc(OC)c(cc3CCN1C)Oc1c(OC)c(OC)cc3c1C(C2)N(C)CC3 (stereo unspecified)
inactive: [1] -4.6% | [2] -15.7% | [3] -6.8% | [4] 6.9% | [5] 5.25% | [6] -43.3%

C=C1CC2(C)CCC(OC(=O)C3(C)OC3C)C(C)(OC(C)=O)C2CC1=C(C)C (stereo unspecified)
inactive: [1] 7.7% | [2] -36.8% | [3] 7.55% | [4] 16.2% | [5] -4.85% | [6] -55%

CC1OC(Oc2c(-c3cc(O)c(O)c(O)c3)oc3cc(O)cc(O)c3c2=O)C(O)C(O)C1O (stereo unspecified)
inactive: [1] -14.2% | [2] -16.8% | [3] -8% | [4] 9.75% | [5] -21.2% | [6] -13.6%

N#CC1(C#N)C2CCCCC23OC(=N)C1(C#N)C(c1ccccc1)O3 (stereo unspecified)
inactive: [1] 9.3% | [2] 12.2% | [3] -22.7% | [4] -15.3% | [5] -29.9% | [6] -16.6%

COc1ccc2cc1Oc1ccc(cc1)C[C@@H]1c3cc(c(OC)cc3CCN1C)Oc1c(OC)c(OC)cc3c1[C@H](C2)N(C)CC3
inactive: [1] 22.1% | [2] -19.9% | [3] 6.25% | [4] 5.1% | [5] 9.4% | [6] -49.9%

COC(=O)c1cnn2c1n[n+]([O-])c1ccccc12
inactive: [1] -36.3% | [2] -36% | [3] -33.1% | [4] 15.9% | [5] -37% | [6] -8%

N#CCCOc1ccccc1
inactive: [1] -1.3% | [2] -26% | [3] -9.9% | [4] 15.9% | [5] -30.6% | [6] -8.5%

CC(=N\N=C\c1ccccn1)/C(C)=N/N=C/c1ccccn1
inactive: [1] 7.8% | [2] 10.3% | [3] -4.4% | [4] 30.6% | [5] -14.2% | [6] -53.3%

O=C1NC(N/N=C\c2ccccc2)=N/C1=C/c1ccccc1
inactive: [1] -2.9% | [2] 5.2% | [3] -0.1% | [4] 2.25% | [5] -0.3% | [6] -26.5%

N#C/C=C1\C=CC(O)C(O)C1OC1OC(CO)C(O)C(O)C1O (stereo unspecified)
inactive: [1] 21.6% | [2] 7.3% | [3] 37.9% | [4] 27.6% | [5] 12.9% | [6] -62.7%

CC(C)CCCC(C)[C@H]1CC[C@H]2[C@@H]3CC[C@H]4C[C@@H](CCC=C(c5cc(Cl)c(O)c(C(=O)O)c5)c5cc(Cl)c(O)c(C(=O)O)c5)CC[C@]4(C)[C@H]3CC[C@]12C (stereo partly specified) (tested in a mixture with another compound)
inactive: [1] 0.95% | [2] 22.4% | [3] 3.45% | [4] -8.4% | [5] 10.7% | [6] 51.2%

N#CC1(C#N)N[C@@H](c2ccsc2)[C@H]2C(=O)N(c3ccccc3)C(=O)[C@H]21
inactive: [1] 5.6% | [2] -8.2% | [3] 3.75% | [4] 8.5% | [5] -6.95% | [6] -4.05%

C=C1C(=O)O[C@H]2C[C@@]3(C)[C@H](O)CCC(=C)[C@@H]3[C@@H](OC(C)=O)[C@H]12
inactive: [1] 2.95% | [2] 25.4% | [3] 0.05% | [4] -6.7% | [5] -26.8% | [6] -29.4%
